The results in this text go back to PubChem BioAssay AID2314 (National Center for Advancing Translational Sciences (NCATS), 2010).

Hit rate of the full screen: of about 300,000 compounds, about 37,000 (12%) were called active. Only a selection was taken, and actives are over-represented in it overall. Unmarked numbers belong to inactive results. Rule as the data show it: active = max response mostly above about 13% (no sharp cut-off); inactive = mostly below about 14%.

The assay is described as follows: Cycloheximide Counterscreen for Small Molecule Inhibitors of Shiga Toxin. Also: read at 38.3 µM for the half of the compounds with a filed dose; 0% is about no effect. The following applies: cell reporter, cycloheximide protein synthesis inhibition counterscreen; stronger effect = higher value.
For `Cc1cc(C)nc(N/N=C/c2ccc([N+](=O)[O-])o2)n1`, the max response is 0.645%.

Take `COc1cc(C)c(C)cc1S(=O)(=O)N1CCCc2ccccc21`: the max response is 17.6% (active).

As to `Oc1c(C=Nc2cccc3nsnc23)ccc2ccccc12`, the max response was 16.7% (active).

For `CCc1nc(Nc2ccc(NC(C)=O)cc2)c2oc3ccccc3c2n1`, the max response is -3.08%.

Consider `CS(=O)(=O)N(CC(=O)N1CCN(c2cccc(Cl)c2)CC1)c1ccccc1`, for which the max response is -1.4%.

`CC(NC(=S)Nc1ccccc1)C(c1cccs1)N1CCOCC1` (stereo unspecified): the max response was -0.819%.

As to `O=C(c1ccc(CS(=O)(=O)c2ccccc2)o1)N1CCN(c2ccccc2)CC1`, the max response was -5.15%.

Take `CC1CN(C(=O)CCC(=O)NC2CCN(Cc3ccccc3)CC2)c2ccccc2O1` (stereo unspecified): the max response was -2.34%.

Take `CCSCc1nc(N)nc(NCCc2ccccc2)n1`: the max response was 12.6%.

Consider `Cc1cccc(OCCNC(=S)NC(=O)c2cccnc2)c1`, for which the max response was -2.88%.

`COc1cccc(C(O)c2nc3ccccc3n2C)c1` (stereo unspecified): the max response was -2.8%.

Turning to `O=S(=O)(c1cccc(-c2cn3ccccc3n2)c1)N1CCCC1`, the max response is 13.9%.

`Cc1ccc(NC(=O)[C@H](Cc2ccccc2)NC(=O)C2CCNCC2)cc1`: the max response is -1.28%.

Regarding `COc1ccc(-c2csc3ncnc(N4CCN(S(=O)(=O)c5ccccc5C#N)CC4)c23)cc1`, the max response was -2.23%.

In the case of `COc1ccc(CNC(=O)C(C)NCc2ccccc2Cl)cc1` (stereo unspecified), the max response is -2.73%.

In the case of `CCCc1ccc(OCc2ccc(C(=O)N/N=C/c3cccc([N+](=O)[O-])c3)o2)c(OC)c1`, the max response was -2.18%.

Turning to `O=C(NCc1ccc(Cl)cc1)c1cc(=O)nc2sc(-c3ccccc3)nn12`, the max response is -4.5%.

Regarding `CCN(CC)CCCNC(=O)c1cc(-c2cccc(Cl)c2)on1`, the max response is 0.892%.

`Cc1ccnc(N2CCN(C(=O)CSc3nc4ccccc4nc3N3CCCCC3)CC2)c1`: the max response is -5.65%.

As for `CN(Cc1ccccc1)C(=O)C1CCCN(c2ncnc3c2nc2n3CCCCC2)C1` (stereo unspecified), the max response is -3.17%.

Take `CC1CCCCC1NC(=O)/C(C#N)=C/C=C/c1ccccc1[N+](=O)[O-]` (stereo unspecified): the max response is 32.9% (active).

Regarding `OCCC1CN(Cc2cnc(-c3ccccc3)s2)CCN1CCc1ccccc1` (stereo unspecified), the max response is -2.01%.

For `COc1ccccc1NC(=O)/C=C/C(N)=O`, the max response was 9.83%.

`N#Cc1ccc(CSc2ncccn2)cc1`: the max response is 19.6% (active).

For `O=c1cc(Cl)c2ccccc2n1-c1ccccc1`, the max response is -3.75%.

On to `COc1ccc(-n2nc(C(=O)NCC(=O)N3CCN(c4ccccc4OC)CC3)c3ccccc3c2=O)c(OC)c1`, for which the max response was 24.9% (active).

With `Cc1[nH]c(C)c(S(=O)(=O)N2CCC(C)CC2)c1C(=O)N1CCCC1`, the max response was -1.96%.

In the case of `O=C(COc1ccc(S(=O)(=O)Nc2cccc(C(F)(F)F)c2)cc1)N1CCOCC1`, the max response is -0.756%.

Consider `COc1ccc([N+](=O)[O-])cc1N(CC(O)Cn1nnc2ccccc21)S(=O)(=O)c1ccc(C)cc1` (stereo unspecified), for which the max response was 10.2%.

For the compound `COc1ccc(/C=N/S(=O)(=O)c2ccccc2)cc1OC`, the max response was -3.6%.

In the case of `Cc1ccc(N2C(=O)CC(Sc3ncn[nH]3)C2=O)cc1` (stereo unspecified), the max response is -4.4%.

Consider `COc1ccc([N+](=O)[O-])cc1N(CC(=O)Nc1ccccc1C(=O)N1CCOCC1)S(C)(=O)=O`, for which the max response was -2.31%.

Consider `Cc1ccnc(NC(=O)CCNS(=O)(=O)c2ccc(C)c(C)c2)c1`, for which the max response is 47.8% (active).

Regarding `COc1ccc(CCNC(=O)c2ccccc2-c2ccccc2C(=O)O)cc1OC`, the max response is -3.5%.

Take `Cc1cccc(OCC(O)CN2CCN(CCN3C(=O)c4cccc5cccc(c45)C3=O)CC2)c1C` (stereo unspecified): the max response was -8.1%.

As to `CC(C)NS(=O)(=O)c1ccc(OCC(=O)Nc2ccc3c(c2)OCCO3)cc1`, the max response was 2.4%.

Regarding `CCN1C(=O)/C(=c2\s/c(=C3\Sc4ccccc4N3C)c(=O)n2C)N(C)C1=S`, the max response is 22.3% (active).

On to `COc1ccc(NC(=O)NNC(=O)COc2cc(C)c(Cl)c(C)c2)c(OC)c1`, for which the max response is 0.264%.

With `Cc1ccc(NS(=O)(=O)c2c(C)[nH]c(C)c2C(=O)N2CCCCC2)c(C)c1`, the max response is 18%.

As for `COCCn1c(C)cc(C(=O)CSc2nc3ccccc3c(=O)n2C(C)COC)c1C` (stereo unspecified), the max response was 13.4%.

`CC(C)OCCCNc1ncnc2c1[nH]c1ccc(F)cc12`: the max response is 39% (active).

As to `CCc1cc2c(=O)c(-c3ccon3)c(N)oc2cc1OC`, the max response is 40.8% (active).

In the case of `COc1ccc(CCc2nc(-c3cccs3)no2)cc1`, the max response is 67.2% (active).

For `CCn1c(=O)c2cc(C(=O)Nc3cccc(C(C)=O)c3)sc2c2ccccc21`, the max response is -2.44%.

As for `O=C(CN1CCCCCC1)Nc1ccc(Br)cc1Br`, the max response is 15.8%.

Consider `CC(C)/C=N/NC(=O)c1cc(Br)ccc1O`, for which the max response is 9.21%.

Regarding `COc1cc(NC(=O)c2ccccc2)c(OC)cc1NC(=O)Cc1ccccc1`, the max response was -0.835%.

For the compound `CCn1c(COc2ccccc2)nnc1SCC(=O)Nc1ccc2c(c1)OCCO2`, the max response was 8.26%.

For the compound `Cc1ccc2nc(N(CCN(C)C)C(=O)C3=COCCO3)sc2c1`, the max response is 30.5% (active).

`O=C1c2ccccc2-c2ncnc3c(N4CCOCC4)cc(N4CCOCC4)c1c23`: the max response is -4.86%.

As to `COc1cc(C2CC(=O)c3cnc(NC(C)=O)nc3C2)cc(OC)c1OC` (stereo unspecified), the max response was -4.71%.

On to `COc1ccc(NC(=O)CCCN2C(=O)C(c3ccccc3)Oc3cccnc32)cc1` (stereo unspecified), for which the max response was 21.3%.

On to `COc1cc(OC)cc(C(=O)NC(=S)N2CCN(c3ccc(C(F)(F)F)cc3[N+](=O)[O-])CC2)c1`, for which the max response is 4.72%.

Turning to `O=C1C2N=NN(CC(=O)N3N=C(c4cccc5ccccc45)CC3c3ccccc3)C2C(=O)N1c1ccccc1` (stereo unspecified), the max response was -3.29%.

Consider `O=C(Nc1cccc(-c2nc3ccccc3[nH]2)c1)c1ccc(C(=O)Nc2cccc(-c3nc4ccccc4[nH]3)c2)cc1`, for which the max response is 48.3% (active).

On to `O=[N+]([O-])c1cc(S(=O)(=O)Nc2cccc(Cl)c2)ccc1N=Nc1c(O)[nH]c2ccccc12`, for which the max response was -1.65%.

For the compound `O=C(NCC(=O)N1CCN(c2ccccc2O)CC1)c1ccc2ccccc2c1`, the max response was 1.36%.

On to `CN1CN(C)c2ccc([N+](=O)[O-])c3cccc1c23`, for which the max response is -0.807%.

On to `CCOC(=O)CN(C)S(=O)(=O)c1ccc(-c2cc(C(=O)OC)sc2C(F)(F)F)cc1`, for which the max response is 4.79%.

Consider `N/C(=N\OC(=O)/C=C/c1ccccc1)c1ccc(Br)cc1`, for which the max response was 1.02%.

`CCN(C(=O)COc1ccc(C(=O)c2ccccc2)cc1)c1ccccc1`: the max response was 8.19%.

For `Cc1ccc(NC(=O)NC(=O)CSc2nnc(-c3ccc(OC(F)F)cc3)n2N)c(C)c1`, the max response is 11.8%.

For the compound `CCC(C)c1ccc(NC(=S)NCc2ccccn2)cc1` (stereo unspecified), the max response is 17.3% (active).

Turning to `Cc1ccc(-c2nnc(Nc3ccc(C(=O)N(C)C)cc3)c3ccccc23)cc1S(N)(=O)=O`, the max response was -2.16%.

As for `Cc1ccc(NC(=O)Nc2nnc(-c3ccncc3)s2)cc1`, the max response was -1.9%.

Consider `CCn1c(SCC(=O)c2ccc3ccccc3c2)nnc1-c1cccs1`, for which the max response is -2.54%.

`CC(C)(c1ccccc1)c1ccc(OCCN2CCCC2)cc1`: the max response was 2.15%.

With `Cc1ccc(NC(=O)/C(=C\c2ccccc2)NC(=O)c2ccco2)cc1`, the max response was 0.86%.

On to `C[C@@H](NC(=O)[C@@H]1Cc2ccccc2CN1)C(=O)NC1CCCC1`, for which the max response is -1.91%.

With `Cc1cnc(C(=O)N2CCCC(C(=O)c3ccc(C(F)(F)F)cc3)C2)cn1` (stereo unspecified), the max response is -6.02%.

On to `NNc1nc2c(Cl)cccc2s1`, for which the max response was 53.2% (active).

In the case of `CC(=O)Nc1ccc(S(=O)(=O)N2CCC(C(=O)NC3CC3)CC2)cc1`, the max response is -6.68%.

For `Cn1c(=O)c2cn(-c3cccc4ccccc34)cc2n(C)c1=O`, the max response was 18.7%.

For the compound `COc1ccc(-n2c(SCC(=O)NCc3ccco3)nnc2-c2c[nH]c3ccccc23)cc1`, the max response is 1.31%.

For the compound `O=C(/C=C/c1ccc(Cl)c([N+](=O)[O-])c1)c1cccnc1`, the max response is 9.23%.

For `O=C(c1cnn(-c2ccc(Cl)cc2)c1)c1ccccc1O`, the max response is 60.1% (active).

Turning to `CCOC(=O)C1(Cc2ccccc2C)CCCN(C(=O)CN2C(=O)CSC2=O)C1` (stereo unspecified), the max response is 42.6% (active).

As for `O=C(CC1C(=O)NCCN1CC(c1ccccc1)c1ccccc1)NCC1CCOCC1` (stereo unspecified), the max response was -4.31%.

As for `CCOC(=O)c1ccc(N=C2SC(C(=O)NC)CC(=O)N2CCc2ccccc2)cc1` (stereo unspecified), the max response was 1.86%.

Consider `CN(C(=O)CC1C(=O)NCCN1Cc1ccc2ccccc2c1)C1CCOCC1` (stereo unspecified), for which the max response was 0.547%.

Turning to `CCCOc1ccc(C2NC(=O)NC(c3ccccc3)=C2C(C)=O)cc1OCC` (stereo unspecified), the max response was -7.3%.

Regarding `CCOC(=O)/C(C#N)=C/c1ccc(N2CCCCC2)cc1`, the max response is 40.9% (active).

Turning to `OCCN1CCN(c2nnc(-c3ccccc3)c3ccccc23)CC1`, the max response was -4.91%.

In the case of `COC(=O)[C@@H](NC(=O)NCc1cccc(OC)c1)C(C)C`, the max response was -2.02%.

As to `CCC1CCCCN1C(=O)CSc1nc2c(c(=O)n1C)SC(C)C2` (stereo unspecified), the max response was 0.908%.

`CCC1C(=O)NCCN1C(=O)c1ccc2nc(Cc3ccc(OC)cc3)oc2c1` (stereo unspecified): the max response is 16.3%.

As to `Cc1ccc(-c2noc(CC(c3ccccc3)c3ccccc3)n2)cc1`, the max response is 11%.

`CNC(=O)c1sc(NCc2ccccc2OC)nc1C`: the max response was -3.72%.

In the case of `Cc1ccc(Cn2nnc3c(=O)[nH]c(C4CCN(S(=O)(=O)/C=C/c5ccccc5)CC4)nc32)cc1`, the max response was -2.92%.

For `CCOC(=O)N1CCN(c2cc(C)c([N+](=O)[O-])cc2F)CC1`, the max response was 16.3%.

For the compound `C#CCOCCOCCOCCNc1nc(N2CCN(C(=O)[C@H](CCC(=O)O)n3cc(C(N)CO)nn3)CC2)nc(N2CCN(C(=O)[C@H](CCCCN)n3cc(C(N)[C@H](C)CC)nn3)CC2)n1` (stereo partly specified), the max response is -1.6%.

Take `NS(=O)(=O)c1ccc(CCNc2nc(C(F)(F)F)nc3ccccc23)cc1`: the max response was -0.703%.

`CCCC(C)NC(=O)C1CCN(C(=O)C2CC(=O)N(c3ccc(C)cc3)C2)CC1` (stereo unspecified): the max response is -4.68%.

Regarding `CCCCCC(=O)Nc1ccc(S(=O)(=O)Nc2ccc(Cl)nn2)cc1`, the max response is 5.65%.

On to `CCCCCCCCCCOC(=O)Cn1c(COc2ccc(C)cc2)[n+](C)c2ccccc21`, for which the max response is -4.67%.

Take `CN(C)/C=C(/C(=O)c1ccc(Cl)cc1)S(=O)(=O)c1ccccc1`: the max response is 50.5% (active).
